Where “and” joins values, the source holds several entries; their conditions need not be identical. Identical values can stand only once. About 400 (0.57%) of roughly 70,000 compounds were called active. Cut-off read from the data, not from the text of the source: active = FP signal below about 40; inactive = the rest. Only a selection was taken, and actives are over-represented in it overall.

The values that follow come from PubChem BioAssay AID1159607 (Small Molecule Screening Facility, UW Madison, 2016).

This experiment deals with RMI core complex (RMI1/RMI2) binding to FANCM MM2 peptide, human. The experiment is described as follows: disruptors of RMI1/RMI2 association with MM2 peptide – biochemical, fluorescence polarization, human, primary screen (AID 1159607). The settings on record: RMI core complex with F-MM2 peptide, at 33 µM, stronger effect = lower value.
Regarding `CC(=O)O[C@H]1CC[C@@]2(C)C(=CCC3C2CC[C@]2(C)C(=O)CCC32)C1` (stereo not given in full), the FP signal (polarization) was -6 (active).
The same measure for `CC12CCC3C(CCC4CC(O)CCC43C)C1C/C(=C\c1ccccc1Cl)C2=O` (stereo not given): 62 (inactive); for `COc1ccc2c(c1O)-c1cccc3c1[C@@H](C2)N(C)CC3`: 57 (inactive); for `CN1CCc2cc3c(cc2[C@H]1[C@@H]1OC(=O)c2c1ccc1c2OCO1)OCO3`: 67 (inactive) and 61 (inactive).
As for `CC(=O)NBr`, the FP signal (polarization) was 53 (inactive).
Next, `NCC(O)c1ccc(O)cc1` (stereo not given): -18 (active) and 54 (inactive) and 46 (inactive).
Next, `CNC(=O)O/N=C\C(C)(C)SC`: 58 (inactive); `CSC(=NCc1ccccc1Cl)N/C(N)=N/[N+](=O)[O-]`: 58 (inactive).
Next, `c1cncc(OCC2=NCCN2)c1`: 51 (inactive).
Regarding `CC(=O)NS(=O)(=O)c1ccc(NC(=O)c2cccn(Cc3cccc([N+](=O)[O-])c3)c2=O)cc1`, the FP signal (polarization) is 51 (inactive).
